Test [1] concerns the target Retinoic acid receptor RXR-alpha (Homo sapiens) (UniProt P19793). The test can be described thus: qHTS assay to identify small molecule agonists of the RXR signaling pathway (AID 1159527; calls by dose curve; note: nearly all actives have a fitted effect of over 35% in size; note: potency is the fitted concentration of half-maximal effect). The settings on record: HEK293T RXRa-UAS-bla, beta-lactamase ratio, 16 h; series mostly up to 76.8 µM. Put shortly: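 16 hr incubation of compound-treated RXR-alpha-UAS-bla HEK 293T cells (2% charcoal-stripped FBS, 37 C) preceded a 2 hr room-temperature LiveBLAzer FRET substrate step and blue/green fluorescence measurement.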
On the technique in general: qHTS replaces the single test concentration by a dilution series.

The nature of test [2]: qHTS assay to identify small molecule agonists of the RXR signaling pathway - cell viability counter screen (AID 1159529). Note: nearly all actives have a fitted effect of over 50% in size. Particulars: RXR-alpha-bla HEK293T viability, CellTiter-Glo, 16 h; series mostly up to 76.8 µM. The procedure, abridged: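 In this parallel viability measure, GeneBLAzer RXR-alpha HEK 293T cells (2% charcoal-stripped FBS) were given a 5 hr preincubation, treated with compounds 16 hr at 37 C, and read by CellTiter-Glo luminescence.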

Test [3] can be described thus: qHTS assay to identify small molecule antagonists of the retinoid acid receptor (RAR) signaling pathway - cell viability counter screen (AID 1159551). Note: nearly all actives have a fitted effect of over 35% in size. The settings on record: C3RL4 cells viability, ATP luminescence (CellTiter-Glo), 6 h; series mostly up to 92.4 µM. The procedure, abridged: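 In this counter screen, the RARE-luciferase line C3RL4 was exposed for 6 h at 37 C and 5% CO2 to compounds with retinol at 1 uM final. Cellular ATP, read by luminescence, served as the viability measure.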

Test [4] in a line: qHTS assay to identify small molecule agonists of the retinoic acid receptor (RAR) signaling pathway (AID 1159553). Particulars: C3RL4 RARE luciferase reporter, agonist, 6 h; series mostly up to 73.3 µM. Put shortly:
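In this cell-based screen, 1,000 C3RL4 cells per well were cultured overnight, dosed with test chemicals in DMSO for 6 hr, and assessed for RARE luciferase luminescence.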

The nature of test [5]: qHTS assay to identify small molecule antagonists of the estrogen related receptor (ERR) signaling pathway from Tox21 library - cell viability counter screen (AID 1224834). Note: nearly all actives have a fitted effect of over 30% in size. Particulars: ERR reporter cells viability, CellTiter-Fluor, 17.5 h; series mostly up to 92.4 µM. Put shortly: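 Counter screen run in ERR cells (2,000 cells/well): cells pre-incubated 6 h, then treated with compounds for 17.5 h at 37 C. Fluorescence was read 30 min after CellTiter-Fluor addition.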

The target in test [6] is Luciferin 4-monooxygenase (Photinus pyralis) (UniProt P08659). Description: qHTS assay to identify small molecule inhibitors of firefly luciferase (AID 1224835). Note: nearly all actives have a fitted effect of over 25% in size. Note: potency is the fitted concentration of half-maximal effect. Particulars: purified P. pyralis luciferase, luminescence inhibition; series mostly up to 115 µM. Put shortly: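 Inhibition of purified Photinus luciferase is measured by luminescence. Substrate levels (D-luciferin, ATP) sit at their KM values. Each compound is tested in a concentration series.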

Test [7] is described as follows: qHTS assay to identify small molecule agonists of the constitutive androstane receptor (CAR) signaling pathway - cell viability counter screen (AID 1224836). Note: nearly all actives have a fitted effect of over 45% in size. Particulars: HepG2-CYP2B6-hCAR viability, CellTiter-Fluor, 23 h, PK11195 added to every well; series mostly up to 92.4 µM. Put shortly: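 Using CellTiter-Fluor, viability of HepG2 cells harbouring hCAR and CYP2B6-2.2kb was measured following 23 h incubation with a 15-concentration compound series plus PK11195 (0.75 uM final).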

Test [8] is described as follows: qHTS assay to identify small molecule antagonists of the constitutive androstane receptor (CAR) signaling pathway - cell viability counter screen (AID 1224837). Note: nearly all actives have a fitted effect of over 45% in size. Particulars: HepG2-CYP2B6-hCAR viability, CellTiter-Fluor, 23 h, co-treated with 50 nM CITCO; series mostly up to 92.4 µM. The procedure, abridged: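 CITCO at 50 nM final was added alongside compounds (15 concentrations) to double-stable hCAR/CYP2B6-2.2kb HepG2 cells. Following 23 hr at 37 C, cell viability was quantified by CellTiter-Fluor fluorescence intensity.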

In test [9] the target is Nuclear receptor subfamily 1 group I member 3 (Homo sapiens) (UniProt Q14994). The test can be described thus: qHTS assay to identify small molecule antagonists of the constitutive androstane receptor (CAR) signaling pathway (AID 1224838). Note: nearly all actives have a fitted effect of over 40% in size. The settings on record: HepG2-CYP2B6-hCAR luciferase, CITCO-stimulated, 24 h; series mostly up to 92.4 µM. The procedure, abridged: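 Inhibition of CITCO-driven (50 nM final) CYP2B6 reporter expression is measured in HepG2 cells stably carrying hCAR. Fifteen compound concentrations are applied for 24 h at 37 C, followed by luciferase luminescence.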

Test [10] has the same target. Description: qHTS assay to identify small molecule agonists of the constitutive androstane receptor (CAR) signaling pathway (AID 1224839). Note: nearly all actives have a fitted effect of over 15% in size. Particulars: HepG2 hCAR CYP2B6-luciferase, agonist mode, 24 h; series mostly up to 92.4 µM. The procedure, abridged: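 Double-stable HepG2 cells (hCAR, CYP2B6-2.2kb) seeded 4 h before compound addition. Exposure 24 h with 0.75 uM PK11195 final. Luciferase detected by ONE-Glo.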

Test [11] can be described thus: qHTS assay to identify small molecule antagonists of the estrogen related receptor signaling pathway with the pleiotropic PPARgamma coactivator (PGC) from Tox21 10K library - cell viability counter screen (AID 1224840; active = well fitted cell-killing curve with a large enough effect in the repeat runs, not every such curve was filed as active; note: nearly all actives have a fitted effect of over 40% in size). The settings on record: PGC/ERR reporter cells viability, CellTiter-Fluor, 17.5 h; series mostly up to 92.4 µM. Put shortly: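 Readout: fluorescence intensity from CellTiter-Fluor after 30 min at 37 C/5% CO2. Preceded by 17.5 h treatment of PGC/ERR cells with DMSO-dissolved compounds, added 6 h post-seeding.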

Test [12] can be described thus: qHTS assay to identify small molecule antagonists of the estrogen related receptor signaling pathway with the pleiotropic PPARgamma coactivator (PGC) from Tox21 10K library (AID 1224841; call rule not given here; note: actives are mostly falling curves and most rising ones were filed inactive; nearly all actives have a fitted effect of over 50% in size). Particulars: PGC/ERR reporter cell line, ONE-Glo luciferase, 18 h; series mostly up to 92.4 µM. Put shortly:
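One-Glo luminescence, measured after half an hour at room temperature, quantified reporter output of PGC/ERR cells. These had been plated at 2,000 per well, incubated 6 h, dosed with compounds in DMSO, then kept 18 h at 37 C.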

The nature of test [13]: qHTS assay to identify small molecule agonists of the estrogen related receptor signaling pathway with the pleiotropic PPARgamma coactivator (PGC) from Tox21 10K library (AID 1224842). Note: nearly all actives have a fitted effect of over 15% in size. The settings on record: PGC/ERR reporter cell line, luciferase ONE-Glo, 18 h; series mostly up to 92.4 µM. The procedure, abridged:
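Luminescence from One-Glo (30 min, room temperature) measured after PGC/ERR cells had 18 h at 37 C with pinned compound (23 nL in DMSO). Cells had been seeded at 2,000 per well and pre-incubated 6 h.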

Test [14] concerns the target Thyrotropin receptor (Homo sapiens) (UniProt P16473). Description: qHTS assay to identify small molecule agonists of the thyroid stimulating hormone receptor (TSHR) signaling pathway (AID 1224843; calls by dose curve; note: nearly all actives have a fitted effect of over 45% in size). The settings on record: TSHR-HEK293 cells, cAMP HTRF, agonist mode, 30 min; series mostly up to 92.4 µM. Put shortly:
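Agonist activity read as cAMP rise via d2/cryptate HTRF competition, 1 h room-temperature detection, in HEK293 cells expressing TSHR. Fifteen-point titrations, each run in triplicate, with a 30 min room-temperature incubation beforehand.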

A short description of test [15]: qHTS assay to identify small molecule agonists of the hypoxia (HIF-1) signaling pathway - cell viability counter screen (AID 1224844; calls by dose curve; note: nearly all actives have a fitted effect of over 50% in size). The settings on record: HRE-bla ME-180 viability, CellTiter-Glo luminescence, 17 h; series mostly up to 76.8 µM. The procedure, abridged:
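In this counter screen, HRE-bla ME-180 cell viability after 17 hrs of compound exposure at 37C was read by CellTiter-Glo luminescence, multiplexed with the beta-lactamase reporter measurement.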

Test [16] in a line: qHTS assay to identify small molecule agonists of H2AX (AID 1224845; active = well fitted activation curve with a large enough effect in the signal ratio in the repeat runs, not every such curve was filed as active; the % refers to the signal ratio). Particulars: CHO-K1 phospho-H2AX Ser139 HTRF, 3 h; series mostly up to 154 µM. Put shortly:
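Phospho-H2AX Ser139 measured by HTRF (ex 320 nm; em 665 and 620 nm) after 24 hr antibody incubation. Compounds, 15 concentrations, 0.76% DMSO, were applied to CHO-K1 cells for 3hr at 37C before lysis.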

The nature of test [17]: qHTS assay to identify small molecule agonists of the hypoxia (HIF-1) signaling pathway (AID 1224846; active = well fitted activation curve with a large enough effect in the signal ratio in the repeat runs, not every such curve was filed as active; the % refers to the signal ratio). Particulars: HRE-bla ME-180 cells, beta-lactamase ratio, 17 h; series mostly up to 76.8 µM. Put shortly: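 ME-180 HRE-bla reporter cells; compounds in DMSO, 17 h at 37C; read-out beta-lactamase via CCF4-AM FRET.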
Test [18] is described as follows: qHTS assay to identify small molecule antagonists of the estrogen related receptor (ERR) signaling pathway - cell viability counter screen (AID 1224818). The settings on record: ERR reporter cell line viability counter screen; series mostly up to 46.1 µM. Put shortly:
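Viability of ERR cells, CellTiter-Fluor fluorescence; 17.5 h compound exposure at 37 C, DMSO vehicle; 30 min reagent incubation at 37 C/5% CO2.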

Test [19] can be described thus: qHTS assay to identify small molecule antagonists of the estrogen related receptor signaling pathway with the pleiotropic PPARgamma coactivator (PGC) cell viability counter screen (AID 1224822). Particulars: ERR/PGC reporter cell line viability counter screen; series mostly up to 46.1 µM. The procedure, abridged: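 17.5 h compound treatment of PGC/ERR cells at 37 C; readout CellTiter-Fluor fluorescence; run alongside the PGC/ERR antagonist screen to flag cytotoxic compounds.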

Test [20] in a line: qHTS assay to identify small molecule antagonists of the retinoic acid receptor (RAR) signaling pathway (AID 1159552; note: nearly all actives have a fitted effect of over 50% in size). Particulars: C3RL4 RARE luciferase reporter, retinol-stimulated, 6 h; series mostly up to 92.4 µM. The procedure, abridged: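 C3RL4 RARE-luc cells, overnight plating; retinol 1 uM final added right after compound; 6 hr 37 C; luciferase read at 30 min RT.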

Structures are written as SMILES. Where “and” joins values, the source holds several entries; their conditions need not be identical. Identical values can stand only once. Inconclusive results are not listed. A structure can be active in one record and inactive in another. Calls of active or inactive are those of the source. Unless noted, calls come from the whole dose curve; as a rule, active = well fitted curve in the direction sought with a large enough effect in the repeat runs; inconclusive = weak or mixed curves; inactive = no such curve, though single readings can be large; an effect the other way counts as inactive or inconclusive.

Sequence of Thyrotropin receptor (Homo sapiens) (P16473 whole entry, looked up): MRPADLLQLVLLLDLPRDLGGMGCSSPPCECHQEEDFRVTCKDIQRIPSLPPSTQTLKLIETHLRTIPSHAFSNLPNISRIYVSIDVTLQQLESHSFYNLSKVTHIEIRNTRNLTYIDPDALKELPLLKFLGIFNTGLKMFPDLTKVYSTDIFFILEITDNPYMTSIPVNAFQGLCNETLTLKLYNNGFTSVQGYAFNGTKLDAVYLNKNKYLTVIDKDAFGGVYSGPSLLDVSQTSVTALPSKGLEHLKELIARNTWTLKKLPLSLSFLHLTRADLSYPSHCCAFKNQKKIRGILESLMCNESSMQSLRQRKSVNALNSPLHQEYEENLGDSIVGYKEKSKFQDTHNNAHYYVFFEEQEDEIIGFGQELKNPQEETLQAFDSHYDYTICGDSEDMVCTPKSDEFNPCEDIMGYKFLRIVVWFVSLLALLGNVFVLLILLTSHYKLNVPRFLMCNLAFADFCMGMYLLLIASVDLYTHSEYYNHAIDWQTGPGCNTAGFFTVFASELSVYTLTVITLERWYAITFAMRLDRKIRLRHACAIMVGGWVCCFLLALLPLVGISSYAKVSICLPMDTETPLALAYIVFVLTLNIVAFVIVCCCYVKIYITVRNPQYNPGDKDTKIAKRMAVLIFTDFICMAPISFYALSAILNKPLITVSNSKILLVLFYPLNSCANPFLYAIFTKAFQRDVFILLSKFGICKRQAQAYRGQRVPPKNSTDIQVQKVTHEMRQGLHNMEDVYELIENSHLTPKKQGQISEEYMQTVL
Sequence of Nuclear receptor subfamily 1 group I member 3 (Homo sapiens) (Q14994 whole entry, looked up): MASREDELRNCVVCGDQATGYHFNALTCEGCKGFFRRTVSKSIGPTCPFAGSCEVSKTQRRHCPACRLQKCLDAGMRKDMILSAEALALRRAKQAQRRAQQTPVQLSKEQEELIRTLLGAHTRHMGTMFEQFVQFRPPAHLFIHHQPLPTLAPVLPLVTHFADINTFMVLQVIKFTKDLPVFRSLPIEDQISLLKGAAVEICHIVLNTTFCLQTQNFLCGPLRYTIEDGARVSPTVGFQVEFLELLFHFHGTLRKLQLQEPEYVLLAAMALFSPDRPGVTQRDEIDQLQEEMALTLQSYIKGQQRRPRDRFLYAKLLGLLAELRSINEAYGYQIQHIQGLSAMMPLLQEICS
Sequence of Retinoic acid receptor RXR-alpha (Homo sapiens) (P19793 whole entry, looked up): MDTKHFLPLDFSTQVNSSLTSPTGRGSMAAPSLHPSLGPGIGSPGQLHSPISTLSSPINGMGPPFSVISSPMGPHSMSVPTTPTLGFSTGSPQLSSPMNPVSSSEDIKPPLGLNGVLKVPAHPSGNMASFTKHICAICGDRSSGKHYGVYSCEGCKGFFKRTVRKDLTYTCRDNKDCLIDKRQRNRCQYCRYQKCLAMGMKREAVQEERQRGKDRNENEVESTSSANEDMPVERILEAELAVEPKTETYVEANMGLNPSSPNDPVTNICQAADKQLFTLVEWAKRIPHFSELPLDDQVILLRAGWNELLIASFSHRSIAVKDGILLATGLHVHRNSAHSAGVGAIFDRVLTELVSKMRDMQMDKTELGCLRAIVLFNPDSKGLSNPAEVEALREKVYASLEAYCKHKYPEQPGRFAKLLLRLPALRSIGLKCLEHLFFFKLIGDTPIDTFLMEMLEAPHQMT
Sequence of Luciferin 4-monooxygenase (Photinus pyralis) (P08659 whole entry, looked up): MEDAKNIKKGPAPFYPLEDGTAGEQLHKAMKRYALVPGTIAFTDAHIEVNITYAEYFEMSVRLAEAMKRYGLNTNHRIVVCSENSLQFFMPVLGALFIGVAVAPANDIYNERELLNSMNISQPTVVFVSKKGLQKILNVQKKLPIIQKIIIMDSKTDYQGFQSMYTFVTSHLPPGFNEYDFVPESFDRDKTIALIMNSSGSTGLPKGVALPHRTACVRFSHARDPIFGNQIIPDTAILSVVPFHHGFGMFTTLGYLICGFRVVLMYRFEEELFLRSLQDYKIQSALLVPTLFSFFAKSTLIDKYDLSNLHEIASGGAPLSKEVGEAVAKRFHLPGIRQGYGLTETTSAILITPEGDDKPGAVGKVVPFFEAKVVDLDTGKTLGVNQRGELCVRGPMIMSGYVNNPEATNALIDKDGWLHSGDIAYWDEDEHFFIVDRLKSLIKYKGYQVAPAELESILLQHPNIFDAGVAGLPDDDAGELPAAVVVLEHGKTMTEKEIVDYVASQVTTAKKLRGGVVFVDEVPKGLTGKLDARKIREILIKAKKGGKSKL

As to `O=C(Oc1ccccc1)c1ccccc1`, the Potency result in test [1], in [2], in test [4], in test [5], in [7] and in test [8] was “inactive” throughout. In addition, the Potency result in test [9], in [10], in test [11], in [12], in test [14] and in test [15] was “inactive” in each case. Also, the Potency entry in [16] was “inactive”. Moreover, the result in [3], in [13] and in test [17] was inactive. Besides, the Potency result in test [6] is “inactive and 71 µM (active)”.
`O=C1CCC(N2C(=O)c3ccccc3C2=O)C(=O)N1` (stereo not drawn): the Potency entry in [1], in test [2], in [4], in test [5], in [6] and in test [7] was “inactive” throughout. The Potency result in test [8], in [9], in [10], in test [11], in test [14] and in test [15] was “inactive” throughout. Also, the Potency result in test [16] is “inactive”. In addition, the compound was classed as inactive in test [3], in test [18] and in test [19].
As for `Nc1ccccc1[N+](=O)[O-]`, the Potency result in test [1], in test [2], in [20], in test [5], in test [6] and in test [7] was “inactive” in each case. Also, the Potency result in test [8], in [11], in [12], in test [14], in [15] and in test [16] was “inactive” in each case. In addition, the compound was classed as inactive in test [3], in test [13] and in [17].
In the case of `O=C(O)CCCC[C@@H]1SC[C@@H]2NC(=O)N[C@@H]21`, the Potency entry in test [1], in test [2], in test [4], in test [5], in test [6] and in test [7] was “inactive” in each case. The Potency entry in test [8], in test [9], in test [10], in [11], in test [12] and in test [14] was “inactive” each time. Besides, the Potency result in [15] and in test [16] was “inactive” throughout. For the same compound, the call in test [3] and in [13] was inactive.
Regarding `O=c1[nH]c(=O)n([C@H]2CCCO2)cc1F`, in test [1], the Potency was 17.4 µM (active) and inactive. Also, the Potency result in test [2], in test [4], in test [5], in test [6], in test [7] and in test [8] was “inactive” in each case. Besides, the Potency result in test [9], in [10], in [11], in test [14], in [15] and in test [16] was “inactive” each time. Also, the result in test [3] and in test [17] was inactive.
Turning to `CCOC(=O)NNc1nncc2ccccc12`, the Potency result in test [1], in test [2], in test [4], in test [5], in test [6] and in [7] was “inactive” throughout. In addition, the Potency result in [8], in [9], in [10], in [11], in test [14] and in test [15] was “inactive” in each case. Besides, the Potency entry in test [16] was “inactive”. Also, the compound was called inactive in test [3] and in test [17].
For `C=C(C)C(=O)OCCOCCOCCOC(=O)C(=C)C`, the Potency entry in test [1], in [2], in [20], in test [4], in test [5] and in test [6] was “inactive” throughout. Besides, the Potency result in [7], in test [8], in test [9], in test [10], in [11] and in test [14] was “inactive” throughout. Further, the Potency entry in test [15] and in [16] was “inactive” in each case. Besides, the compound was classed as inactive in [3] and in test [17].
Regarding `O=C(O)c1ccccc1C(c1ccc(O)cc1)c1ccc(O)cc1`, the Potency result in test [1], in [2], in test [20], in [4], in test [5] and in test [6] was “inactive” each time. Also, the Potency result in [7], in test [8], in [9], in [10], in test [11] and in test [12] was “inactive” throughout. Further, the Potency result in [14], in test [15] and in test [16] was “inactive” in each case. Further, the compound was classed as inactive in test [3], in [13] and in [17].

These data come from PubChem BioAssay (Tox21).
